KCNQ2 enhance: enhances the rat KCNQ2 potassium channel; AID 2239; O88943; B-score at 10 µM; CHO-K1 KCNQ2, FluxOR thallium flux fluorescence; stronger effect = higher value; hit rate 0.54% among 310,000;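 active = fluorescence ratio B-score at least 3 SD of library B-scores, with initial fluorescence B-score within 3 of them, cut at about 5.3 in these data; same plate scores as AID 2156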;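 also: B-score of peak minus minimum over baseline fluorescence ratio after K+ and Tl+ stimulus; positive B-score means potentiation of KCNQ2 with more thallium influx and brighter signal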
KCNQ2 block: KCNQ2 (rat) channel inhibition; CHO-K1 KCNQ2, FluxOR thallium flux, 20 min; stronger effect = lower value; O88943; hit rate 1.1% among 310,000; B-score at 10 µM;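 active = fluorescence ratio B-score at most minus 3 library SDs, with starting brightness B-score within 2 library SDs, cut at about -5.5 in these data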
Kir21 confirm: confirmation of mouse Kir2.1 potassium channel inhibitors; shares compounds with KCNQ2 enhance; Kir2.1-expressing cells, FluxOR thallium flux fluorescence; stronger effect = lower value; Tl flux remaining, % of negative control (stronger effect = lower value), % at 10 µM; hit rate 41% among 2,300; AID 2032;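 active = Primary-screen hit whose thallium flux fell at least 3 control SD below untreated wells in both duplicates, with normal baseline fluorescence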
Target sequence (P35561 whole entry, looked up): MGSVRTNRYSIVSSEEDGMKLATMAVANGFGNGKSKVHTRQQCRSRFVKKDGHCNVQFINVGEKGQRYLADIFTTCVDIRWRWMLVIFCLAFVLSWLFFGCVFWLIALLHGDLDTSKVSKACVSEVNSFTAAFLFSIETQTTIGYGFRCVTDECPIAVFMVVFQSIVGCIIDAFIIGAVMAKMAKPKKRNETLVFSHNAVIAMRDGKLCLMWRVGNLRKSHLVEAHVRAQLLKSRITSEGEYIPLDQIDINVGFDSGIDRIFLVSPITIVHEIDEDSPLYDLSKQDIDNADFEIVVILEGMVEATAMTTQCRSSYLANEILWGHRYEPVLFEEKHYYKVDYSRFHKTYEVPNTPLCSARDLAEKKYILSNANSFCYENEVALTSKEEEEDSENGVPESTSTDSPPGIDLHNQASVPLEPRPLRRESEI
HEK293 ctr: parental HEK293 activity in Kir2.1 inhibitor counter-screen; shares compounds with KCNQ2 enhance; parental HEK293 cells, FluxOR thallium flux fluorescence; 0% = unstimulated blank wells; FluxOR signal as % of negative control (100 = no effect), % at 10 µM; hit rate 19% among 2,300;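 active = dye signal at least 3 control SD above or below untreated wells in both duplicates, raw fluorescence within 3, either direction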;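 also: percent is based on the flux ratio of peak minus minimum fluorescence over baseline F0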
CHO-K1 ctr: parental CHO-K1 activity in KCNQ2 potentiator counter-screen; shares compounds with KCNQ2 enhance; parental CHO-K1 cells, FluxOR thallium flux fluorescence; zero = vehicle mean+3SD, 100% = vehicle-minus-blank window; activity increase over 3SD of controls, % at 10 µM; hit rate 43% among 1,200; AID 2282;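 active = signal rise of at least 3 SD above the untreated control mean, in both duplicate wells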;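 also: counter screen of KCNQ2 potentiator hits so any rise reflects channel-independent effects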
KCNQ1 sel pot: tests whether KCNQ2 potentiators also act on human KCNQ1; activation over 3SD threshold, % at 10 µM; shares compounds with KCNQ2 enhance; CHO KCNQ1 stable, FluxOR thallium flux fluorescence; beyond 3SD, as % of vehicle-control signal; AID 2283; hit rate 28% among 1,200;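 active = fluorescence ratio rise of at least 3 SD of vehicle wells above their mean, in both replicate wells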
KCNQ2 pot conf: rat KCNQ2 channel potentiator confirmation. shares compounds with KCNQ2 enhance. CHO-KCNQ2 cells, FluxOR thallium flux fluorescence. potentiation, less the hit threshold, % at 10 µM. hit rate 68% among 1,200;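 active = fluorescence ratio rising 3 SD or more over the vehicle control mean in both replicates, plus primary screen hit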;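 also: peak minus minimum thallium fluorescence divided by baseline after K/Tl stimulus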
Kir2-1 sel: tests whether KCNQ2 potentiators also affect mouse Kir2.1; hit rate 2% among 1,200; AID 2345; shares compounds with KCNQ2 enhance; HEK293 Kir2.1, FluxOR thallium flux fluorescence; activity over 3SD threshold, % at 10 µM;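 active = fluorescence ratio rise of at least 3 SD above the vehicle-control mean, seen in both replicates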
KCNQ2 W236L MoA: potentiates the retigabine-insensitive rat KCNQ2 W236L mutant channel; CHO KCNQ2-W236L, automated patch clamp current; shares compounds with KCNQ2 enhance; hit rate 10% among 940; current increase over 3SD of negative controls (%), stronger effect = higher value, % at 25 µM;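 active = current increase at least 3 SD of the untreated controls above them in both duplicate recordings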
Numbers stand for hits; - = inactive; . = no result shown. Rows were chosen to be rich in hits. Some 1.6% of all compounds tested hit in one or more screens of this group.

SMILES	KCNQ2 enhance	KCNQ2 block	Kir21 confirm	HEK293 ctr	CHO-K1 ctr	KCNQ1 sel pot	KCNQ2 pot conf	Kir2-1 sel	others
COc1ccc(CC(=O)Nc2ccccc2Oc2ccccc2)cc1	10.3	-	-	-	-	-	17.2	-	KCNQ2 W236L MoA=-
O=C(Cn1c(CO)nc2ccccc21)Nc1ccccc1Cl	-	-	-	-	.	.	.	.
O=C(O)c1cc(N/N=C/c2ccc(N3CCOCC3)s2)ccc1Cl	-	-	.	.	.	.	.	.
C=CCNc1nc(NCc2ccccc2)c(C#N)c2c1CN(C)CC2	.	-	42%	-	.	.	.	.
COc1ccc(CCNC(=O)CSc2ccc3nnc(CCNC(=O)c4ccc(C)cc4)n3n2)cc1OC	-	-	.	.	.	.	.	.
N=c1c2c(-c3ccccc3)c(-c3ccccc3)n(Cc3ccco3)c2ncn1CCCN1CCOCC1	.	-	.	.	.	.	.	.
CCc1ccc(O)c(N=Cc2cccc(C)c2O)c1	7.45	-	-	-	-	-	17.4	-	KCNQ2 W236L MoA=-
O=C(c1ccc(Cl)cc1)C1CCN(Cc2ccccc2)CC1	.	-	20.5%	-	.	.	.	.
C/C(=N\NC(=O)c1cc2ccccc2cc1O)c1cc2ccccc2o1	20.7	-	-	451.5%	93.3	-	69.2	-	KCNQ2 W236L MoA=-
COc1cccc(NC(=S)N(Cc2ccccn2)Cc2ccccc2Cl)c1	.	-	.	.	.	.	.	.
O=C(Cc1ccc(-n2cnnn2)cc1)NC12CC3CC(CC(C3)C1)C2	6.18	-	-	-	83.0	-	3.4	-	KCNQ2 W236L MoA=-
CCn1ncc([N+](=O)[O-])c1C(=O)Nc1c(C)cccc1C	14	-	-	-	-	-	-	-
Cc1cc(NC(=O)CSc2nc(C(C)C)nc3sc4c(c23)CCCC4)no1	.	-	.	.	.	.	.	.
CCC(=O)Nc1nonc1-c1nc2ccccc2n1CCC(C)C	.	-	.	.	.	.	.	.
Cc1ccc(NCc2nnc(SCC(=O)c3ccccc3)o2)c(C)c1	.	-	.	.	.	.	.	.
CN(C)Cc1c(O)ccc2oc(Cc3ccccc3)cc12	-	-	42%	-	.	.	.	.
Cc1ccc(NC(=O)COc2ccccc2CNC(C)(C)CC(C)(C)C)cc1	.	-	44%	-	.	.	.	.
Cc1ccc(S(=O)(=O)NCc2ccc3[nH]c(C)cc3c2)cc1	.	-	.	.	.	.	.	.
CN(C)CCNc1nc(-c2ccco2)c2c(c1C#N)CC(C)(C)OC2	.	-	.	.	.	.	.	.
CCCN(CCC)C(=S)NC(=O)c1ccc(-c2ccccc2)cc1	13.8	-	-	340.5%	25.8	3.5	37.7	-	KCNQ2 W236L MoA=-
O=C(CN1CCCc2ccccc21)NCCc1ccc(F)cc1	.	-	46%	-	.	.	.	.
Nc1nc(Nc2ccccc2F)sc1C(=O)c1ccccc1	.	-	.	.	.	.	.	.
COC(=O)c1cccc(NC(=O)c2ccc3c(c2)C(=O)N(CC2CCCO2)C3=O)c1 (centres undefined)	-	-	.	.	.	.	.	.
CC(C)N(C)S(=O)(=O)c1ccc(Cl)c(C(=O)O)c1	.	-	.	.	.	.	.	.
c1cc(CN2CCCCC2)cc(OCCCNc2nc3ccccc3s2)c1	.	-	25.5%	-	.	.	.	.
SMILES	KCNQ2 enhance	KCNQ2 block	Kir21 confirm	HEK293 ctr	CHO-K1 ctr	KCNQ1 sel pot	KCNQ2 pot conf	Kir2-1 sel	others
O=c1[nH]cnc2scc(-c3ccc(-c4ccccc4)cc3)c12	.	-	.	.	.	.	.	.
CCCCc1c(C(=O)O)cc(OC)cc1C(=O)O	-	-	.	.	.	.	.	.
Cc1ccc(C(=O)NC2(O)C(=O)c3ccccc3C2=O)cc1C	5.69	-	-	-	-	-	-	-	KCNQ2 W236L MoA=21.6%
CCO[C@H]1OC(C(=O)NCc2nc3ccccc3[nH]2)=C[C@@H](c2ccc3c(c2)OCO3)[C@@H]1CCCO	-	-	.	.	.	.	.	.
Cc1cc2nnc(SCC(=O)NCc3cccs3)n2c2ccccc12	.	-	.	.	.	.	.	.
Clc1ccc(CNC2CCN(Cc3ccccc3)CC2)cc1	.	-	28.0%	-	.	.	.	.
CN(C)C(=O)COC(=O)[C@H](Cc1ccccc1)NC(=O)c1ccco1	.	-	.	.	.	.	.	.
Cc1nc(NC(=O)c2ccccc2)sc1-c1csc(Nc2cccc(F)c2)n1	-	-	.	.	.	.	.	.
C/C(=N/NC(=O)CNC(=O)c1ccncc1)c1ccc(Cl)cc1	.	-	.	.	.	.	.	.
CCOc1ccc(OCCOC(=O)CNC(=O)c2ccc(Cl)cc2Cl)cc1	.	-	.	.	.	.	.	.
CCc1noc(C)c1C(=O)Nc1nc(-c2ccc(OC)cc2)cs1	.	-	.	.	.	.	.	.
COc1ccc(CCNC(=O)CSc2nnc(-c3ccccc3)c3ccccc23)cc1OC	.	-	.	.	.	.	.	.
Cc1cc(Cl)ccc1NC(=O)CCCN1C(=O)CCC1=O	.	-	.	.	.	.	.	.
Cc1cc(Cl)ccc1OC(C)C(=O)NC(C)C1CCCO1 (centres undefined)	.	-	56%	-	.	.	.	.
Cc1ccc2cc(C(c3nnnn3C3CCCC3)N3CCN(c4ccccc4)CC3)c(=O)[nH]c2c1 (centres undefined)	.	-	.	.	.	.	.	.
COc1ccc(/C=C2\C(=O)ON=C2c2ccccc2)cc1	.	-	.	.	.	.	.	.
CC(=O)Cn1c(CN2CCCC2)nc2ccccc2c1=O	.	-	.	.	.	.	.	.
O=C1ON=C(c2ccccc2)/C1=C/c1ccc(O)c(O)c1	6.82	-	70.5%	-	-	-	-	-	KCNQ2 W236L MoA=-
COc1ccccc1OCC(=O)Nc1cccc(N(C)S(C)(=O)=O)c1	.	-	.	.	.	.	.	.
COc1cc(/C=N/NC(=O)c2ccncc2)ccc1OCCN1CCCCC1	.	-	.	.	.	.	.	.
CCOC(=O)c1c(S(=O)(=O)N(C)Cc2ccccc2)c(C)n(C)c1C	.	-	.	.	.	.	.	.
C/C(=N\O)c1cccc(Br)c1	.	-	.	.	.	.	.	.
Cc1onc(-c2ccccc2)c1C(=O)Nc1ccccc1NC(=O)c1c(-c2ccccc2)noc1C	.	-	.	.	.	.	.	.
Cc1c(-c2ccccc2)sc2nc[nH]c(=S)c12	10	-	-	-	-	-	6.5	-	KCNQ2 W236L MoA=-
Cc1ccc(SCCNC(=O)c2ccccc2)cc1	.	-	.	.	.	.	.	.
NC(=NCc1ccco1)NC(=O)c1ccc(Cl)cc1	7	-	-	-	2.6	-	51	-	KCNQ2 W236L MoA=-
O=C(/C=C/c1cccc(Br)c1)NC1CCN(Cc2ccccc2)CC1	.	-	39.0%	-	.	.	.	.
C=CCn1c(=S)[nH]c2sc3c(c2c1=O)CCCC3	11.2	-	-	297.5%	-	-	63.4	-	KCNQ2 W236L MoA=-
